The sample as a whole holds a higher share of hits than the screen did.
DT40 TDP1 no CPT: qHTS for Inhibitors of human tyrosyl-DNA phosphodiesterase 1 (TDP1): qHTS in cells in absence of CPT. DT40 Tdp1-/- hTDP1 cells, no CPT, ATP luminescence, 48 h. AID 686978, 2013. 15% of 420,000 active. Potency, µM (top dose mostly 46.2 µM), for inactives: at the top dose activity change, negative = growth inhibition, most hits filed as inhibitors; further: potency means the concentration at half of the fitted maximal effect; nearly all actives have a fitted effect of over 55% in size
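Camptothecin absent (DMSO only). Human TDP1-complemented DT40 knockout cells, 400 cells/well, 37 °C for minimum 48 hr; ATP measured via CellTiter-Glo, 30 min dark incubation, luminescence.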
HT1080NT lethal: qHTS for induction of synthetic lethality in tumor cells producing 2HG: qHTS for the HT-1080-NT fibrosarcoma cell line. HT-1080-NT fibrosarcoma viability, CellTiter-Glo ATP luminescence, 48 h. Potency, µM (highest dose often 46.1 µM), for inactives: top-dose activity, negative = less viability, most hits filed as cytotoxic. 1.6% of 360,000 active. AID 686970, 2013;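 further: NT is the 2HG producing partner of a matched IDH1 knockdown line; potency means the concentration at half of the fitted maximal effect; 0% = DMSO-treated cells and -100% = media-only wells without cells; nearly all actives have a fitted effect of over 55% in size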
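A 48-hour cytotoxicity screen used HT-1080-NT cells plated 2 hours before compound delivery. ATP-based CellTiter-Glo luminescence measured viability, normalized to DMSO and no-cell controls.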
IL1B secr inh: qHTS for Inhibitors of Inflammasome Signaling: IL-1-beta AlphaLISA Primary Screen | 4.7% of 360,000 active | THP-1 LPS/ATP IL-1B secretion, AlphaLISA, 16 h; stronger effect = lower value | activity change, % at 57.5 µM; in the data active means activity change below about -50%; inconclusive means mostly about -30% to -49%
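THP-1 cells pretreated 1 hr with compounds (up to 57.5 uM final), then stimulated with LPS (250 ng/mL final) plus ATP (1.25 mM final); secreted IL-1B measured by AlphaLISA after 16 hr, decreased signal indicating inhibition.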
HT1080 IDH1KD tx: qHTS for induction of synthetic lethality in tumor cells producing 2HG: qHTS for the HT-1080-IDH1KD cell line; HT-1080 IDH1 knockdown viability, ATP luminescence, 48 h; Potency, µM (doses to about 46.1 µM), for inactives: at the top dose activity, negative = toxicity, hits mostly cytotoxic; 2% of 360,000 active;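 further: potency means the concentration at half of the fitted maximal effect; 0% = DMSO wells and -100% = cell-free medium wells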
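Luminescent ATP read-out (CellTiter-Glo, 10 min at room temperature) after 48 h compound exposure at 37 °C gave viability of IDH1-knockdown HT-1080 cells. Activity was normalised to DMSO and cell-free wells, then fitted as concentration-response curves.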
DT40 TDP1 CPT: qHTS for Inhibitors of human tyrosyl-DNA phosphodiesterase 1 (TDP1): qHTS in cells in presence of CPT. chicken DT40 Tdp1-/-;hTDP1 cells + 20 nM CPT, ATP luminescence, 48 h. Potency, µM (titrated, usually from 46.2 µM), for inactives: top-dose activity change, negative = growth inhibition, usual class: inhibitors. 12% of 420,000 active. AID 686979, 2013; further: potency means the concentration at half of the fitted maximal effect; nearly all actives have a fitted effect of over 55% in size
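Chicken DT40 Tdp1-/- cells stably complemented with human TDP1 were seeded at 400 cells/well in medium containing 20 nM camptothecin, exposed to pin-transferred compounds, and grown at 37 °C for at least 48 hr. Viability was read as ATP luminescence.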
12-LOX inh: Primary qHTS assay for inhibitors of human arachidonate 12S-lipoxygenase (ALOX12): Round 2; Polyunsaturated fatty acid lipoxygenase ALOX12 (Homo sapiens), P18054; purified 12hLO, xylenol orange hydroperoxide absorbance; Potency, µM (highest dose often 108 µM), inactives show at the highest dose activity change, negative = inhibition, usual class: inhibitors; 1.1% of 580,000 active; further: potency means the concentration at half of the fitted maximal effect
Target sequence (P18054 whole entry, looked up): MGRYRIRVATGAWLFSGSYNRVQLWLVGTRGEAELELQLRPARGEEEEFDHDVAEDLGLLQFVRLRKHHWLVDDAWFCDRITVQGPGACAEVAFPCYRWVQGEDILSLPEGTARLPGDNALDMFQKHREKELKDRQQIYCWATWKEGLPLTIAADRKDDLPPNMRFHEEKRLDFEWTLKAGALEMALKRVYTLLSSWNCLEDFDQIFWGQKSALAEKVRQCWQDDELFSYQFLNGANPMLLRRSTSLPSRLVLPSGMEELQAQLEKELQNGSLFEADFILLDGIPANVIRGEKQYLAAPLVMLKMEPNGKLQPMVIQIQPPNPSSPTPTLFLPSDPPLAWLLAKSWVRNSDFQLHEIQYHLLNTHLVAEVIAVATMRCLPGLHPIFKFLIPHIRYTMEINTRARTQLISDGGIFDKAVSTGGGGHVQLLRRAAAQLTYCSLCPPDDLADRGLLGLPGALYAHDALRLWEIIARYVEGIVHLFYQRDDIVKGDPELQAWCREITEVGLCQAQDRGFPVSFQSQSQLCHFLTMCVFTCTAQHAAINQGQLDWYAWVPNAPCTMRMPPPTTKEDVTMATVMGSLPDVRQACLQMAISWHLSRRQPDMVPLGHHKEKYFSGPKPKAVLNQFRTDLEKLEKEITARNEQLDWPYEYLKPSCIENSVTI
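Purified human 12hLO at 150 nM in 25 mM Hepes, 0.01% Triton X-100, pH 7.0, preincubated 15 min at room temperature with compound. Reaction started with 40 uM arachidonic acid, 30 min at room temperature. Hydroperoxide measured by Fe-xylenol orange, 573/405 nm absorbance ratio.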
Active calls of the source: *; i = inactive; ? = inconclusive; / = no result given. Unless noted, the call rests on the fitted dose curve; in most records, active means well fitted curve in the direction sought with a large enough effect; inconclusive means small, poorly fitted or top-dose-only effect, or another doubt; inactive means no such curve, though single readings can be large; an effect the other way counts as inactive or inconclusive. Unless noted, on the % scale 0 is the no-effect control and ±100 the full control effect.

SMILES | DT40 TDP1 no CPT | HT1080NT lethal | IL1B secr inh | HT1080 IDH1KD tx | DT40 TDP1 CPT | 12-LOX inh
O=c1cc(N2CCCCC2)c(-c2ccccc2)nn1Cc1ccc(Cl)cc1Cl | 18µM* | ? | -2 | ? | ? | ?
Cc1cccc(-n2ccc(=O)c(C(=O)Nc3ccc(S(=O)(=O)N4CCOCC4)cc3)n2)c1 | 23µM* | -3% | -21 | -2% | ? | 4%
COc1ccc(S(=O)(=O)N2CCN(c3ccc4nnc(-c5ccc(F)cc5)n4n3)CC2)cc1 | 15µM* | -21% | -9 | -23% | 12µM* | ?
N#Cc1ccc(S(=O)(=O)N2CCN(CC(=O)Nc3ccccc3C(=O)NC3CCCC3)CC2)cc1 | / | / | / | / | / | -27%
CN(C)c1ccc(NC(=S)c2ccccn2)cc1 | 5.2µM* | ? | -5 | ? | 4.6µM* | ?
O=C(Cc1cccc(NC(=O)C2CCCN(C(=O)CCc3ccccc3)C2)c1)Nc1cccc(C(=O)N2CCCCC2)c1 (stereo not drawn) | 21µM* | -3% | -21 | 0% | 16µM* | 1%
O=C(CN1CCCCCC1)Nc1ccc(Oc2ccccc2)cc1 | ? | ? | ? | ? | 10% | -4%
COC(=O)CCC(=O)OC1(C)C(=O)C2=CN(c3ccccc3)C(c3ccc(OC)cc3)=CC2=C(Br)C1=O (stereo not drawn) | ? | -7% | 20 | -4% | ? | 40µM*
COC(=O)c1c[n+]([O-])ccc1OC | -24% | ? | 30 | 5% | -13% | /
CC(C)(C)OC(=O)CNC(=O)c1[nH]cnc1C(=O)NCCCCCNC(=O)OC(C)(C)C | 15µM* | -10% | 1 | -22% | 23µM* | 10%
CC(C)NC(=O)COC(=O)c1csc(NCc2ccccc2)n1 | / | / | / | / | / | -22%
COC(CNC(=O)C1CCN(c2ncnc3sc(C)c(C)c23)CC1)OC | / | / | / | / | / | 0%
CCCCCCc1ccc(-c2ccc(CC)cc2)nc1 | / | / | / | / | / | 7%
Cc1cccc(C)c1NC(=O)CCCN1C(=O)CCn2nc(-c3cn(C)c4ccccc34)cc21 | 13µM* | / | / | / | ? | -14%
CCOc1ccccc1CN1CCCC(C(=O)c2ccc(OC)c(OC)c2)C1 (stereo not drawn) | ? | -1% | 0 | -18% | ? | 0%
O=S(=O)(NCCc1nnc2ccc(SCc3ccccc3Cl)nn12)c1ccccc1 | 23µM* | / | / | / | 16µM* | -18%
COc1cc2c(-c3ccccc3C)nc3c(c(C)nn3-c3ccccc3)c2cc1OC | ? | / | / | / | 23µM* | -18%
C/C(=N\Nc1nc2ccccc2s1)c1ccc(Br)s1 | ? | ? | -103* | ? | ? | -20%
O=C(CCc1ccc(Cl)s1)NC1CCN(CC(F)F)CC1 | / | / | / | / | / | 1%
COc1cccc(-c2cc3nc(-c4ccccc4)cc(N4CCN(C(=O)c5ccoc5)CC4)n3n2)c1 | 5.2µM* | -18% | -13 | ? | 7.3µM* | -13%
O=C(CNC(=O)N1CC(=O)Nc2ccccc21)Nc1cccc(F)c1 | 12% | 11% | -4 | 21% | 1% | 11%
CC(O)c1cccc(-c2ccc(CN3C[C@]4(CO)O[C@@H](CO)C[C@@H]4S3(=O)=O)cc2)c1 (stereo partly drawn) | -24% | 11% | -3 | 12% | ? | -7%
O=C(Nc1nc(-c2ccc(S(=O)(=O)N3CCOCC3)cc2)cs1)c1ccccc1 | 12µM* | ? | ? | -19% | ? | -24%
O=C1NC2=C(CCc3ccccc32)C(c2ccccc2)N1 (stereo not drawn) | 0% | 9% | 17 | 2% | -1% | ?
CCn1ncnc1C1CC(=O)Nc2cc(OC)c(NS(C)(=O)=O)cc21 (stereo not drawn) | / | / | / | / | / | 25%
SMILES | DT40 TDP1 no CPT | HT1080NT lethal | IL1B secr inh | HT1080 IDH1KD tx | DT40 TDP1 CPT | 12-LOX inh
CCCCn1c(SCC(=O)Nc2nnc(C(C)C)s2)nc2c1c(=O)n(C)c(=O)n2C | 18µM* | 9% | 28 | 9% | 18µM* | 16%
COc1cccc(-c2csc(N3CCN(C(=O)NC45CC6CC(CC(C6)C4)C5)CC3)n2)c1 | 13µM* | -23% | -10 | ? | ? | 0%
COC(=O)c1ccccc1SC(CC(=O)c1ccccc1)c1ccc(F)cc1 (stereo not drawn) | 23µM* | ? | ? | ? | 18µM* | -13%
COc1ccc(OC)c(Nc2nc(-c3ccc(C)cc3)nc3ccccc23)c1 | -28% | / | / | / | ? | -2%
Brc1cccc(/C=N/Nc2cccc3cccnc23)c1 | / | / | / | / | / | -17%
CN(Cc1ccccc1)C1CCOC2(CCN(C(=O)NCc3ccc(F)cc3)CC2)C1 (stereo not drawn) | / | / | / | / | / | -3%
CC(C)NC(=O)C1COC2(CCN(C(=O)c3ccc(Cl)cc3)CC2)N1C(=O)c1cccc(F)c1 (stereo not drawn) | / | / | / | / | / | 17%
CC1(C(=O)NS(=O)(=O)c2cccc(F)c2)CCN1C(=O)Cc1ccc(-c2ccccc2)cc1 (stereo not drawn) | 14% | -23% | 16 | 5% | 1% | 0%
CN(CCc1ccccc1)C(=O)Cn1cc(C(N)=O)c2ccccc21 | / | / | / | / | / | 50%
O=C(OCc1ccc(C(=O)c2ccccc2)cc1)c1cccc(-c2nnc(-c3ccccc3)o2)c1 | ? | 4% | -9 | 7% | 16µM* | 11%
CCN1C(=O)/C(=C2/C=CC=CN2C)SC1=S | -9% | -6% | 0 | -12% | -6% | 0%
Nc1nccnc1C(=O)NCCCc1nc2ccccc2[nH]1 | / | / | / | / | / | -1%
COc1ccc2c(C)cc(=O)oc2c1C | -12% | 10% | 4 | 6% | -16% | 0%
Cc1ccc(-n2c(C)cc(/C=C3/C(=N)N4C(c5ccccc5)=CSC4=NC3=O)c2C)cc1 | 23µM* | -1% | 13 | -1% | ? | -22%
O=C(COc1ccc(F)cc1)Nc1cc(S(=O)(=O)N2CCCCC2)ccc1N1CCCCC1 | 18µM* | -3% | -6 | -5% | 13µM* | 6.3µM*
Cc1cccc(NC(=O)CNC(=O)COc2cccnc2[N+](=O)[O-])c1C | 4% | 0% | -2 | 7% | -8% | 5%
O=C(NC1CCCCCC1)c1ccc(CS(=O)c2ccc(Br)cc2)o1 (stereo not drawn) | ? | / | / | / | ? | -1%
COc1ccc(-c2nc3cc(NC(=O)c4ccc(Br)cc4)ccc3o2)cc1 | / | / | / | / | / | -6%

Assay outcomes deposited in PubChem BioAssay by National Center for Advancing Translational Sciences (NCATS).
